Shown are actives, neighbours in structure and some others; about 20% of the full set was active somewhere.
HCMV inh = blocks human cytomegalovirus replication. HFF cells, HCMV-luciferase reporter, 72 h; stronger effect = lower value. activity change, negative = inhibition, % at 57.5 µM. hit rate 4.5% among 410,000. AID 1259415; in the data active means activity change below about -60%; inconclusive means no clear call, values can overlap the other calls; inactive means above about -39%; further: on the % scale 0 is the no-effect control and ±100 the full control effect
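Inhibition of viral replication was scored as loss of reporter luminescence in HFFs infected with HCMV-luciferase (MOI 1 PFU/cell) for 72 h; compounds tested at 2 doses, normalized to buffer and Salinomycin controls.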
CHX counter = counter-screen hit for Shiga toxin inhibitors, cycloheximide. cell reporter, cycloheximide protein synthesis inhibition counterscreen. max response, %. hit rate 12% among 300,000; in the data active means max response mostly above about 13%, no sharp cut-off; inactive means mostly below about 14%; further: read at 38.3 µM for the half of the compounds with a filed dose; 0% is about no effect
Shiga inhibitor = Shiga toxin inhibition; Vero cells, Shiga toxin protein synthesis inhibition reporter; inhibition, % at 38.7 µM; hit rate 9.2% among 290,000; AID 2315; in the data active means inhibition mostly above about 28%, no sharp cut-off; inactive means mostly below about 43%; further: 0% is about no effect
Pf growth 96h = P. falciparum growth inhibition at 96 hour, primary screen for plastid delayed-death inhibitors; P. falciparum luciferase reporter growth, 96 h; Potency, µM (doses to about 28.7 µM), inactives show at the top dose activity change, negative = inhibition, hits mostly inhibitors; hit rate 6.9% among 320,000; further: potency means the concentration at half of the fitted maximal effect; on the % scale 0 is the no-effect control and ±100 the full control effect
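Parasite growth measured via integrated firefly luciferase reporter in P. falciparum. Infected erythrocytes at 2% hematocrit, 0.05% parasitemia final were treated 96 hours at 37 C under 5% CO2, and luminescence was read.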
Pf growth 48h = P. falciparum growth inhibition at 48 hours (one generation); P. falciparum luciferase growth in erythrocytes, 48 h; Potency, µM (highest dose often 28.7 µM), for inactives: at the top dose activity change, negative = inhibition, actives largely listed as inhibitors; hit rate 5.9% among 310,000; further: potency means the concentration at half of the fitted maximal effect; on the % scale 0 is the no-effect control and ±100 the full control effect
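A one-generation exposure of luciferase-tagged malaria parasites in RPMI 1640/Albumax erythrocyte culture, 37 C and 5% CO2. Inhibition is inferred from decreased luminescence after adding detection reagent.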
An asterisk follows results filed as active; [ ] = remark or other dose. Unless noted, the call rests on the fitted dose curve; in most records, active means well fitted inhibition curve with a large enough effect; inconclusive means small, poorly fitted or top-dose-only effect, or another doubt; inactive means no such curve, though single readings can be large or run the other way.

For CSc1ccc(CN2CCN(C(=O)c3ccc([N+](=O)[O-])cc3)CC2)cc1 the results were HCMV inh -74.9*, CHX counter -0.9, Shiga inhibitor -5.8, Pf growth 96h -15.3% and Pf growth 48h -17.2%.
COC(=O)c1ccc2c(=O)n(CCN3CCOCC3)c(SCC(=O)Nc3ccccc3Cl)nc2c1 was read as HCMV inh inconclusive, CHX counter -3.9, Shiga inhibitor -4.6, Pf growth 96h -16.7% and Pf growth 48h -17.2%.
Screening O=C(Cc1ccc(S(=O)(=O)N2CCOCC2)s1)N1CCN(S(=O)(=O)c2ccccc2[N+](=O)[O-])CC1 returned HCMV inh -12.5.
COc1cccc(C(=O)Nc2cccc(OCc3cc(=O)n4c5c(sc4n3)CCCC5)c2)c1 was read as HCMV inh 19.4.
`CN(C)c1ccc(CN(Cc2ccco2)C(=O)c2ccc(C(C)(C)C)cc2)cc1` gave HCMV inh -4.9.
Screening COc1cnc(-c2ccccn2)nc1Oc1ccccc1Cl returned HCMV inh -25.3, CHX counter 29.6*, Shiga inhibitor 34.1, Pf growth 96h 2.62µM* and Pf growth 48h 7.38µM*.
For CC1(CCc2ccccc2)NC(=O)N(CC(=O)N2CCCCCC2)C1=O (stereo not given) the results were HCMV inh -22.2, Pf growth 96h 1.9% and Pf growth 48h 2.9%.
Screening O=C(Nc1ccc(Br)cc1)c1ccc2ncsc2c1 returned HCMV inh -0.5, CHX counter 49.6*, Shiga inhibitor 88.6*, Pf growth 96h 243.9% and Pf growth 48h 198.0%.
`COc1cccc(CNC(=O)CCc2cn(Cc3ccccc3Cl)c3ccccc23)c1` gave HCMV inh -21.7.
For COc1ccc(CN2CCN(C(=O)Cc3ccccc3)CC2)cc1OC the results were HCMV inh -17.1.
For Cc1ccc(NC(=O)CN(C)C(=O)c2cccnc2Nc2cccc(C(F)(F)F)c2)cc1 the results were HCMV inh -60.1*, CHX counter -1.8, Shiga inhibitor 16.7, Pf growth 96h 9.28µM* and Pf growth 48h inconclusive.
`COc1ccc(-c2ccc(=O)n(CC(=O)Nc3ccc(C)cc3C)n2)cc1` gave HCMV inh -3.8.
For Cc1ccc(C(=O)Nc2nnc(SCc3cc(=O)n4ccc(C)cc4n3)s2)cc1 the results were HCMV inh 28.0.
For COc1ccc(C2CC(c3cccc(C(F)(F)F)c3)=NN2c2ccc(S(N)(=O)=O)cc2)cc1 (stereo not given) the results were HCMV inh -101.0*.
For CC(C)(C)C(=O)N1CCN(C(c2ccccc2)c2ccccc2)CC1 the results were CHX counter -4.9, Shiga inhibitor 6.0, Pf growth 96h 10.4µM* and Pf growth 48h 11.7µM*.
`O=c1[nH][nH]c(=O)c2c(NS(=O)(=O)c3ccccc3)cccc12` gave HCMV inh -24.4, CHX counter 35.6*, Shiga inhibitor 62.4*, Pf growth 96h inconclusive and Pf growth 48h 1.7%.
O=C(NCCO)C(=O)Nc1c2c(nn1-c1ccc(F)cc1)CSC2 was read as HCMV inh 1.7.
`Cc1ccc(CN2C(=O)C(F)(F)Oc3ccc(C)cc32)cc1` gave HCMV inh -14.7.
CN1CCc2nc3sc(C#N)c(N)c3c(-c3cccs3)c2C1 was read as HCMV inh -27.8, CHX counter 0.6, Shiga inhibitor -20.9 and Pf growth 48h 13.1µM*.
O=C(NCc1ccccn1)C1CC(c2ccc(F)cc2)=NO1 (stereo not given) was read as HCMV inh 60.7, CHX counter 2.0, Shiga inhibitor -8.9 and Pf growth 96h 2.94µM*.
For CCN1c2ccccc2-c2nc(SCC(=O)Nc3ccc(C)c(Cl)c3)ncc2S1(=O)=O the results were HCMV inh -38.2.
Screening O=C(CN1C(=O)NC2(CCCCC2)C1=O)Nc1cc(C(F)(F)F)ccc1N1CCCC1 returned HCMV inh -20.8, Pf growth 96h -16.3% and Pf growth 48h 2.3%.
`COc1ccc(S(=O)(=O)N2CCCC(C(=O)NCc3ccncc3)C2)cc1Cl` (stereo not given) gave HCMV inh -65.8*, CHX counter 0.7, Shiga inhibitor -9.9, Pf growth 96h 50.9% and Pf growth 48h -7.7%.
Cc1ccc(NS(=O)(=O)c2c(C(=O)N3CCCC3)c(C)n(C)c2C)cc1 was read as HCMV inh -29.0, CHX counter 1.5, Shiga inhibitor -4.0, Pf growth 96h -24.8% and Pf growth 48h 28.8%.
Cc1sc2ncn(CC(=O)NCc3ccccn3)c(=O)c2c1S(=O)(=O)N1CCOCC1 was read as HCMV inh 33.6, CHX counter -3.4, Shiga inhibitor -2.4, Pf growth 96h inconclusive and Pf growth 48h inconclusive.
Screening CC(=O)c1c(O)cc(O)c(C(C)=O)c1O returned CHX counter -5.4, Shiga inhibitor -4.7, Pf growth 96h -10.8% and Pf growth 48h 10.4µM*.
For COCCNC(=O)c1cc(-c2ccccc2)sc1N the results were HCMV inh -18.0.
Screening O=C(NNc1c2ccccc2nc2ccccc12)c1ccc(O)cc1 returned HCMV inh inconclusive, CHX counter 23.5*, Shiga inhibitor -6.9, Pf growth 96h -101.5% and Pf growth 48h inconclusive.
Cc1c(Cl)c(C(=O)N2CCCc3ccccc32)nn1C was read as HCMV inh 44.1, CHX counter 16.2, Shiga inhibitor 47.4*, Pf growth 96h -0.9% and Pf growth 48h inconclusive.
Cc1ccc(N2CC(C(=O)NCCS(=O)(=O)N3CCN(c4ccc(F)cc4)CC3)CC2=O)cc1 (stereo not given) was read as HCMV inh -20.9, CHX counter -3.2, Shiga inhibitor -1.7, Pf growth 96h inconclusive and Pf growth 48h 4.1%.
`CCc1nn(CC(=O)NCCc2ccc(OC)cc2OC)c(=O)c2cc3sccc3n12` gave HCMV inh 52.8.

Screening data as filed in PubChem.
